From PubChem BioAssay
Sampled rows, rich in hits. Any-hit rate of the full collection: about 21%.
Pf growth 96h = P. falciparum growth inhibition at 96 hour, primary screen for plastid delayed-death inhibitors. P. falciparum luciferase reporter growth, 96 h. Potency, µM (series often up to 28.7 µM), actives largely listed as inhibitors. 6.9% of 320,000 active
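Erythrocytes infected with luciferase-expressing P. falciparum were dispensed at 2% hematocrit and 0.05% parasitemia (final), then incubated with compounds 96 hours at 37 C in 5% CO2. Luminescence after detection reagent addition reported growth.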
Cycloheximide cs = counter-screen for Shiga toxin inhibitors: cycloheximide protein synthesis inhibition | 12% of 300,000 active | max response, % | AID 2314 | cell reporter, cycloheximide protein synthesis inhibition counterscreen; in the data active = max response mostly above about 13%, no sharp cut-off; inactive = mostly below about 14%; also: read at 38.3 µM for the half of the compounds with a filed dose
Shiga toxin inh = Shiga toxin inhibition | Vero cells, Shiga toxin protein synthesis inhibition reporter | inhibition, % at 38.7 µM | 9.2% of 290,000 active; in the data active = inhibition mostly above about 28%, no sharp cut-off; inactive = mostly below about 43%
NS1 inh = influenza NS1 inhibition. Potency, µM (titrated, usually from 46.1 µM). 0.4% of 270,000 active. AID 2326; calls by dose curve; also: actives are rising curves; nearly all actives have a fitted effect of over 50% in size
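Recovery from NS1-induced slow growth read by OD600 in budding yeast switched to galactose assay medium (pH 6.0, -URA) at 1:100 dilution. Compound 23 nl per well; the matching strain lacking NS1 serves as control.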
Pf growth 48h = inhibits P. falciparum growth in the first generation, 48 h; P. falciparum luciferase growth in erythrocytes, 48 h; Potency, µM (top dose mostly 28.7 µM), hits mostly inhibitors; 5.9% of 310,000 active; AID 504832
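Firefly luciferase activity from engineered P. falciparum reports growth; inhibitors lower the luminescent signal. Cultures contained 2% hematocrit erythrocytes at 0.1% final parasitemia.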
SARS PLpro yeast = inhibitors of SARS-CoV papain-like protease in yeast; S. cerevisiae expressing SARS-CoV PLpro, growth rescue; Potency, µM (titrated, usually from 32.9 µM), most hits filed as activators; 0.19% of 330,000 active; calls by dose curve; also: nearly all actives have a fitted effect of over 55% in size
A number is an active result; . = inactive; ? = inconclusive; / = not tested or not shown; [ ] = remark or other dose. Unless noted, calls follow the shape of the dose curve; as a rule, active = well fitted inhibition curve with a large enough effect; inconclusive = small, poorly fitted or top-dose-only effect, or another doubt; inactive = no such curve, though single readings can be large or run the other way.

SMILES	Pf growth 96h	Cycloheximide cs	Shiga toxin inh	NS1 inh	Pf growth 48h	SARS PLpro yeast
CC(=O)c1nn(-c2ccc(C(F)(F)F)cc2)c(=O)[nH]c1=O	.	.	.	.	.	.
Cn1cc(CN(CCO)Cc2cccs2)c(-c2ccccc2F)n1	?	.	.	.	.	.
O=c1cc(CN2CCN(c3cccc(Cl)c3)CC2)c2cc(O)c(-c3ccccc3)cc2o1	?	.	.	.	2.08µM	.
CC(=O)Nc1cccc(OC(=O)c2ccoc2C)c1	.	9.7	.	?	.	.
NC(=O)c1ccsc1NC(=O)COC(=O)c1cc(=O)[nH]c2ccccc12	.	/	/	/	.	/
Cc1ccc(NC(=O)CCn2c(=O)c3cccn3c3ccccc32)cc1C	.	.	26.5	.	?	.
Cc1ccc(/C=N/NC(=O)c2ccc(Br)o2)s1	.	43	82	.	.	.
CCCCNS(=O)(=O)c1cc2c3c(c1)CCN3C(=O)CC2	.	.	.	.	.	.
O=C(CCSCc1ccccc1F)NCCc1ccccc1	?	17	.	/	.	.
CNC(=O)c1cc2ncc(C(F)(F)F)cc2s1	.	18	.	.	.	.
Cc1cccc(CN2CCC(n3nccc3NC(=O)CCCc3ccccc3)CC2)n1	.	.	.	.	.	.
Clc1ccc(C(c2ccccc2Cl)C(Cl)Cl)cc1 (stereo unspecified)	?	/	/	.	10µM	/
O=C(O)c1ccc(COc2ccc3ccccc3c2)o1	.	42	94	.	.	.
O=C(Cn1c(=O)n(Cc2ccc3c(c2)OCO3)c(=O)c2ccccc21)N1CCCc2ccccc21	/	.	.	.	10.4µM	.
CCN(CC)CCNC(=O)c1ccc(NC(=O)C2CC(=O)N(c3ccc4c(c3)OCCO4)C2)cc1 (stereo unspecified)	.	/	/	/	?	.
CC(=O)c1ccc(NC(=O)Nc2ccccc2)cc1	/	38.3	78.8	.	.	.
CSc1nc(N(C)C)nc(N2CC(=O)N(CCNS(=O)(=O)c3ccc(C)cc3)C2=N)n1	?	.	.	.	?	.
CC(C)CCNC(=O)c1onc(CSc2ccc(F)c(F)c2)c1C(=O)NCCC(C)C	10µM	.	.	?	12µM	.
COc1ccc(C)cc1NC(=O)CNC(c1ccccc1)c1ccccc1	?	.	.	.	7.4µM	.
O=C(CN1CCCCC1)Nc1nc(-c2ccc(F)c(F)c2)cs1	.	.	.	.	?	.
Nc1nnc(SCc2cccc(C(F)(F)F)c2)s1	.	11	.	.	.	.
CCOc1cc(C(=O)N2CCCN(C)CC2)cc(OCC)c1OCC	.	.	.	.	?	/
COc1ccccc1CNC(=O)C1CCCN(S(=O)(=O)c2cccs2)C1 (stereo unspecified)	.	.	.	.	.	.
O=c1cc(CN2CCN(Cc3ccccc3)CC2)c2cc(Cl)ccc2o1	?	.	.	.	.	.
O=C(NC(=S)NCc1ccccc1)c1ccccc1F	.	.	.	.	.	.
SMILES	Pf growth 96h	Cycloheximide cs	Shiga toxin inh	NS1 inh	Pf growth 48h	SARS PLpro yeast
O=C(NNC1=C(C(=O)C(F)(F)F)CCC1)c1ccc(Br)cc1	/	.	.	.	.	.
Cc1cccc(OCC(=O)Nc2ccc3c(c2)C(=O)NC3=O)c1	?	.	.	.	.	.
O=C(O)CC/C(=N\Nc1ccc(S(=O)(=O)N2CCCC2)cc1[N+](=O)[O-])c1cccs1	?	.	.	.	/	.
Cc1ccsc1/C=N/NS(=O)(=O)c1ccc([N+](=O)[O-])cc1	.	48	.	.	.	.
Nc1nnc(CSCc2ccc(Cl)cc2)s1	.	.	.	.	.	.
Cc1ccc(F)cc1NC(=O)c1cnccn1	.	.	.	.	.	.
Cc1ccc(OCC(=O)Nc2cc(NC(=O)COc3ccc(C)c(C)c3)cc(C(=O)O)c2)cc1C	.	.	.	.	.	.
COc1cccc(CNC(=O)c2ccc(Cl)c(NC3=NC4CS(=O)(=O)CC4S3)c2)c1 (stereo unspecified)	2.6µM	.	.	.	.	.
Cc1cc(OCCOCCNCc2ccccc2)ccc1C(C)C	7.4µM	.	/	.	?	.
CC(C)CCNC(=O)c1sc2ccc(S(=O)(=O)N3CCCCC3)cc2c1N	.	.	.	?	13.1µM	.
CCOc1ccc(-c2cn(-c3ccc(OC)cc3)c(SC)n2)cc1	?	68.4	113.3	?	.	.
CCCCN(CC)CCCNC(=O)c1cc2c(-c3ccc(OC)c(OC)c3)nn(C)c2s1	?	.	.	.	2.6µM	.
O=C(Nc1ccc(Cl)cc1)OCc1cn(-c2ccc(Cl)cc2)nn1	.	.	.	.	.	.
COCCCNC(=O)CCc1nnc(Cc2ccc(-c3ccccc3)cc2)o1	?	.	.	.	.	.
CC(=O)Nc1ccc(C2C(=O)c3ccccc3C2=O)cc1	.	23.7	68.1	?	.	.
CCOC(=O)C(C(=O)NCc1ccc(F)cc1)c1ncc(C(F)(F)F)cc1Cl (stereo unspecified)	.	16.8	.	.	?	.
Cc1ccc2c(c1)N(CC(=O)Nc1ccccc1F)C(=O)CO2	2.9µM	.	.	.	.	.
Cc1ccc(NC(=O)CSc2nnc3ccccn23)cc1	.	.	72.1	.	.	.
Cc1cccc(-n2ccnc2SCC(=O)Nc2nccs2)c1	.	29.0	.	.	.	.
COc1ccc(C)cc1NC(=O)C(=O)N1CCCC1	?	.	.	.	.	.
O=C(COC(=O)c1cccs1)c1ccc2ccccc2c1	.	56.2	97.7	.	.	.
COc1ccc(C(=O)OCC(=O)Nc2c(C)n(C)n(-c3ccccc3)c2=O)cc1	/	/	/	/	/	.
CCOc1cccc(-c2nnc3n2N=C(c2cc(OC)ccc2OC)CS3)c1	12µM	.	.	.	12µM	.
Cc1ccsc1/C=N/NC(=O)c1ccc2ccccc2c1	?	44	73	.	.	.
Clc1ccc(OCCSc2ncccn2)c(Br)c1	.	41	118	.	.	.
COc1ccc(C2C(C(C)=O)=C(O)C(=O)N2c2ccc(C)cc2)cc1 (stereo unspecified)	.	.	.	.	.[0.00184 µM]	.
COc1cccc(NC(=O)N2CCCC(C(=O)Nc3ccccc3OC)C2)c1 (stereo unspecified)	.	.	.	.	.	.
O=C(Cc1ccccc1)Nc1nnc(-c2cccs2)s1	.	25	.	.	.	.
CC1CN(C(=O)CCC(=O)NCc2ccc(Cl)cc2)c2ccccc2O1 (stereo unspecified)	.	.	.	.	.	.
